Data on 25 molecules can be found in PubChem BioAssay AID686952 (The Scripps Research Institute Molecular Screening Center, 2013).

SMILES strings stand for the structures. In all, about 3,200 compounds went through this assay and about 2,600 (81%) were called active. The set was probably picked from earlier hits. A selection follows. A number with no mark means an inactive call.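 The calls were made as follows: active = activation above the all-compound mean plus 3 SD, ignoring values outside control-based bounds (cut at about 4.8% in these data); inactive = the rest.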

This assay in a line: apparent activators from fluorescence artefacts, no enzyme – biochemical, fluorescence intensity, high throughput, artefact control for kallikrein-7 zymogen activator project (AID 686952).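 Also: value is the 4 h activation minus the activation read at time zero.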 Particulars: EDANS-DABCYL substrate fluorescence interference, 4 h, at 7 µM, stronger effect = higher value, solvent 0%, active enzyme control 100%.
On to `CN(C)Cc1c(O)ccc2c(=O)c(-c3ccccc3Cl)coc12`, for which the activation was 83.7% (active).
`CCNC(=S)Nc1ccc2c(c1)c(=O)n(C)n2Cc1ccc(Cl)cc1`: the activation was -1.33%.
The value for `COc1c(N2CCN(C(=S)Nc3ccccc3F)C(C)C2)c(F)cc2c(=O)c(C(=O)O)cn(C3CC3)c12` (stereo not given) was -26%; that for `CCc1ccc(-c2cc(C(=O)NCc3ccco3)c3ccccc3n2)s1` was 73.9% (active); that for `Cc1cc(=O)oc2c3c(cc(OCC(=O)N[C@H](C(=O)O)c4ccccc4)c12)OC(C)(C)CC3` was 49.3% (active).
On to `COC(=O)Cc1nc2c(N)nc(N)nc2[nH]c1=O`, for which the activation is 16.8% (active).
`CC(=O)NN1C(=O)c2ccccc2NC1c1ccccc1` (stereo not given): the activation is 35.4% (active).
Take `O=C(Nc1nncs1)c1ccccc1NS(=O)(=O)c1cccs1`: the activation is 38.3% (active).
For `COc1ccc2c(c1)CCc1cn3ncc(C#N)c3nc1-2` the value was -65.2%; for `CCN(CC)CCCC(C)n1c2nc(=O)[nH]c(=O)c-2nc2cc(Cl)ccc21` (stereo not given), 69.7% (active); for `CCCCN(C)CCCNC(=O)c1cc(-c2cccs2)nc2ccccc12`, -40.9%.
In the case of `O=C(O)c1ccc2c(c1)C(=O)N(c1ccc(/C=C/C(=O)c3ccccc3)cc1)C2=O`, the activation was 722% (active).
As for `CCOC(OCC)c1ccc(/C=C\c2nccc(N)n2)cc1`, the activation was -13.8%.
Consider `O=C(NCCN1CCOCC1)c1cc(-c2cccs2)nc2ccccc12`, for which the activation was 31.9% (active).
On to `O=c1oc2cc(O)ccc2cc1-c1ccc(F)cc1`, for which the activation is 80.8% (active).
The value for `CNC(=O)COC(=O)c1cc(-c2ccc(OC)cc2)nc2ccccc12` was 97.4% (active); that for `COCC(=O)Nc1nnc(COc2ccccc2)s1` was 1.67%; that for `COc1ccc(-c2cn3cccnc3n2)cc1` was 79.8% (active).
Take `CC1CC(C)CN(S(=O)(=O)c2cccc(C(=O)N3C(=O)c4cccc(N)c4C3=O)c2)C1` (stereo not given): the activation is 228% (active).
For `Cc1cc2cc3n(c2nn1)N=C(Cl)CC3` the value was 37.9% (active); for `COc1ccc(CCNC(=O)Nc2ccc3c(c2)c(=O)n(C)n3C)cc1OC`, 22.7% (active); for `Cc1nc2ccccc2cc1O`, 4.33% (active).
For `CC(=O)Nc1ccc(S(=O)(=O)NCC(=O)OCc2cc(=O)oc3ccc4ccccc4c23)cc1` the value was 209% (active); for `CN(C)C(=O)c1coc2nc3ccccc3nc12`, 110% (active).
The value for `COC(=O)c1c(C)c(C)nc(N)c1C#N` was 63.7% (active).
